Measurements taken from paper PMC7862700, “An all-to-all approach to the identification of sequence-specific readers for epigenetic DNA modifications on cytosine”.

Experiments:
Assay in all cases: DAPPL (digital affinity profiling via proximity ligation, sequencing); 10 mM Tris-HCl pH 7.5, 50 mM NaCl, 1 mM DTT, 4% glycerol, room temperature, 30 min; GST-TFs on glutathione beads, 16-mer random dsDNA library, 0.1% formaldehyde crosslink after washing; high values mean tight binding
Details in all cases: protein: recombinant; tags: N-terminal GST; dsDNA, one strand shown
FEV = biological target: T1, FEV (Homo sapiens, UniProt Q99581 1-238)
T1 sequence: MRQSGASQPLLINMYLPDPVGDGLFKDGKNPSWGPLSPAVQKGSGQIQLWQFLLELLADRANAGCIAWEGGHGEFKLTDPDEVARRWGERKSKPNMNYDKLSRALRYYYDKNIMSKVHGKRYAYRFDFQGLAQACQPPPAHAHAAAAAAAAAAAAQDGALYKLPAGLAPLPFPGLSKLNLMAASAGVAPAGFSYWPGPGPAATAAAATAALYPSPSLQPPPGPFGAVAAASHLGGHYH
Summary of the method: (§1)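 GST fusions of human transcription factors were expressed in yeast and captured with glutathione beads. Once given DNA barcodes and pooled alongside a tag-only sample, they were incubated for 30 min at room temperature with 200 nmole of a random double-stranded 16-mer DNA library in Tris/NaCl/DTT/glycerol buffer, then washed, crosslinked (0.1% formaldehyde), proximity-ligated, PCR-amplified and sequenced on an Illumina NextSeq500. The binding signal of each hexamer is its read frequency for a factor divided by its frequency for the tag-only sample.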

ETV5 = ETV5 (Homo sapiens, UniProt P41161 1-510)
Summary of the method: as §1

SPIC = biological target: T2, SPIC (Homo sapiens, UniProt Q8N5J4 1-248)
T2 sequence: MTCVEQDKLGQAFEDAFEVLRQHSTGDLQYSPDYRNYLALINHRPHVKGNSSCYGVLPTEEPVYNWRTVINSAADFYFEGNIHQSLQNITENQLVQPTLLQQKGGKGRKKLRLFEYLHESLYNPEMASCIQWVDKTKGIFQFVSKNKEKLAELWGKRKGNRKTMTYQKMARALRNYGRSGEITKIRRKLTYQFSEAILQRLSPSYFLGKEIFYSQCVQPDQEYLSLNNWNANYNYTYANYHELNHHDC
Summary of the method: as §1

ELF4 = ELF4 (Homo sapiens, UniProt Q99607 1-663)
Summary of the method: as §1

ELK4 = biological target: T3, ELK4 (Homo sapiens, UniProt P28324-2 1-405)
T3 sequence: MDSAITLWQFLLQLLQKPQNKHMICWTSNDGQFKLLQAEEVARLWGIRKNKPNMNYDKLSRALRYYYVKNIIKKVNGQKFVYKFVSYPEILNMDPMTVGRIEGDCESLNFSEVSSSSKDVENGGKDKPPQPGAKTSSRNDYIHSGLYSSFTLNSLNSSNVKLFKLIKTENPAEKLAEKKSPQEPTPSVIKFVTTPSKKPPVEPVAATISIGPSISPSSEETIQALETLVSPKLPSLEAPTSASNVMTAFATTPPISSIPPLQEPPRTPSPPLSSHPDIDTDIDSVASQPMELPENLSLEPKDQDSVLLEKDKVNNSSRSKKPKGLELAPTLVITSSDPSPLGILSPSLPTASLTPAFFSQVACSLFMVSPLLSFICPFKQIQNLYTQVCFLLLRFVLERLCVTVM
Summary of the method: as §1

ETV2 = biological target: T4, ETV2 (Homo sapiens, UniProt O00321 1-342)
T4 sequence: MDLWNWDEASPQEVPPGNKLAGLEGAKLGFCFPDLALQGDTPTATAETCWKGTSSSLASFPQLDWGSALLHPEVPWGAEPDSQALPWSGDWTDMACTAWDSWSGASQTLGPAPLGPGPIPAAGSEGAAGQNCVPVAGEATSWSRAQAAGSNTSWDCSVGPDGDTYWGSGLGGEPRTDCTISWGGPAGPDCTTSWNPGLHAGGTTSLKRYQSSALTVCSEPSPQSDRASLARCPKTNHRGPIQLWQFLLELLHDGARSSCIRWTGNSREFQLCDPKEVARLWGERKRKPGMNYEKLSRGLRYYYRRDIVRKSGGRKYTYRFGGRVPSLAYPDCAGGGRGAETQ
Summary of the method: as §1

ELF3 = biological target: T5, ELF3 (Homo sapiens, UniProt P78545 1-371)
T5 sequence: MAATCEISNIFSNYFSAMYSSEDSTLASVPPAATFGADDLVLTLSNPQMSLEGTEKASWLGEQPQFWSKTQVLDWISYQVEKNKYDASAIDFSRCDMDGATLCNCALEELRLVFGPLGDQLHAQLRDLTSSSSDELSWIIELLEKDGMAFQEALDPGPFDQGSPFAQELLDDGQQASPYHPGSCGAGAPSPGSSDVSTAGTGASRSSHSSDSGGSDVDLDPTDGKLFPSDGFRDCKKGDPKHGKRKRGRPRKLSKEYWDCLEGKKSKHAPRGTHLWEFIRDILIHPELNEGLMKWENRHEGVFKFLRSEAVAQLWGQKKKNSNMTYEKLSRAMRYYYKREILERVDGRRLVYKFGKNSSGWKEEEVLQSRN
Summary of the method: as §1

ETV1 = ETV1 (Homo sapiens, UniProt P50549 1-477)
Summary of the method: as §1

ERF = biological target: T6, ERF (Homo sapiens, UniProt P50548 1-548)
T6 sequence: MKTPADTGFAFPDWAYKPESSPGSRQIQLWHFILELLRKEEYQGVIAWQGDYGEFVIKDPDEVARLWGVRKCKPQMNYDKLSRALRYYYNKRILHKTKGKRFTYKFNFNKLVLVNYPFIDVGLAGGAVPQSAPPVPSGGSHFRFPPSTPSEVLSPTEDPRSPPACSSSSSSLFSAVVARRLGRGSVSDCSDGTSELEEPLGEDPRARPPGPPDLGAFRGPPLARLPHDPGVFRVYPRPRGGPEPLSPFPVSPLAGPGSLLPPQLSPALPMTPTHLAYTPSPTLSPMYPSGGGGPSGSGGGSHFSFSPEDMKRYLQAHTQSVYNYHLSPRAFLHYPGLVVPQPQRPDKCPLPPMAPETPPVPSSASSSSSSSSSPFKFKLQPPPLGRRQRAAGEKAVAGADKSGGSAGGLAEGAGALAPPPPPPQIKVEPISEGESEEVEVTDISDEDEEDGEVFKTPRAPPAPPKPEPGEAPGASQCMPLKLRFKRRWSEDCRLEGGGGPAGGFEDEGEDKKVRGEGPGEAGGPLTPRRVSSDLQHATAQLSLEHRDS
Summary of the method: as §1

ETV3L = biological target: T7, ETV3L (Homo sapiens, UniProt Q6ZN32 1-361)
T7 sequence: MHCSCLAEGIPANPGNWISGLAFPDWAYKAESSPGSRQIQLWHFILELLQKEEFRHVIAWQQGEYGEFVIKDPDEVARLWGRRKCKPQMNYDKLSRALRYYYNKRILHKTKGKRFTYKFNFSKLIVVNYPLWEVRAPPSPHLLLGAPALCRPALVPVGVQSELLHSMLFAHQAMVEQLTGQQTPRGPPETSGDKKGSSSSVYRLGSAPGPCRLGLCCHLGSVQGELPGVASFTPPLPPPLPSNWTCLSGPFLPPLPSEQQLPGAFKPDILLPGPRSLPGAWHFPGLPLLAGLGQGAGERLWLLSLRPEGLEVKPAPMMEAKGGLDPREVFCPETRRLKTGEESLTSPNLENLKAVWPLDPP
Summary of the method: as §1

ETS2 = biological target: T8, ETS2 (Homo sapiens, UniProt P15036 1-469)
T8 sequence: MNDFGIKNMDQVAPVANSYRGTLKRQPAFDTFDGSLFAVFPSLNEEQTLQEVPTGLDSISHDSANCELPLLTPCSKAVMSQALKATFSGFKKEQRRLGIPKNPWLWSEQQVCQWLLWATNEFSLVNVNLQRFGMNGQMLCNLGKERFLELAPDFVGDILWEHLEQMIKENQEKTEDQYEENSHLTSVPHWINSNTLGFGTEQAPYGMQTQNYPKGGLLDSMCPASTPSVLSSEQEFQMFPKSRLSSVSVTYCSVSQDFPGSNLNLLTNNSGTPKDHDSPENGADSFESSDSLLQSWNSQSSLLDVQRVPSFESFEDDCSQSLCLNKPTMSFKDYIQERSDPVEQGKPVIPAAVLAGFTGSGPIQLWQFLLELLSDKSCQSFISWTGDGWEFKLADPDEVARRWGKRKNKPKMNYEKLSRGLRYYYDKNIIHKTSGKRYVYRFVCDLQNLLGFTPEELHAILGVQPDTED
Summary of the method: as §1

SPDEF = biological target: T9, SPDEF (Homo sapiens, UniProt O95238 1-335)
T9 sequence: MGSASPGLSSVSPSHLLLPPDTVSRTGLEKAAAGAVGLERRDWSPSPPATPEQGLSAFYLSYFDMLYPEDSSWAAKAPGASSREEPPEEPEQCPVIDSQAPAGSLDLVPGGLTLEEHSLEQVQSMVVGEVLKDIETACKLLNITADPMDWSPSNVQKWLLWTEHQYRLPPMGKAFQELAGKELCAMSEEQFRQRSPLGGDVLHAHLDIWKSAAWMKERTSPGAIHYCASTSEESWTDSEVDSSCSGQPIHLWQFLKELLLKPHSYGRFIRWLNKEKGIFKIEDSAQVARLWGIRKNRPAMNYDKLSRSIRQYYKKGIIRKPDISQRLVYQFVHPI
Summary of the method: as §1

ETV7 = biological target: T10, ETV7 (Homo sapiens, UniProt Q9Y603 1-341)
T10 sequence: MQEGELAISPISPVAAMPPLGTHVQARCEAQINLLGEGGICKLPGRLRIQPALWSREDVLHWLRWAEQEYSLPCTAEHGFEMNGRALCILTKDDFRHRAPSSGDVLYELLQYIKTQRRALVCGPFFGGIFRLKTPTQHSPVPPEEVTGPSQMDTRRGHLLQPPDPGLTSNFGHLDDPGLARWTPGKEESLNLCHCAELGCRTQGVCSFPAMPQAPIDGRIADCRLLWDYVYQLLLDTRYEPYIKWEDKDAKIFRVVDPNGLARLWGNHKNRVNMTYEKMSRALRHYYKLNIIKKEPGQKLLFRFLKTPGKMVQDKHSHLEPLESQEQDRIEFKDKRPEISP
Summary of the method: as §1

ELF5 = biological target: T11, ELF5 (Homo sapiens, UniProt Q9UKW6-2 1-255)
T11 sequence: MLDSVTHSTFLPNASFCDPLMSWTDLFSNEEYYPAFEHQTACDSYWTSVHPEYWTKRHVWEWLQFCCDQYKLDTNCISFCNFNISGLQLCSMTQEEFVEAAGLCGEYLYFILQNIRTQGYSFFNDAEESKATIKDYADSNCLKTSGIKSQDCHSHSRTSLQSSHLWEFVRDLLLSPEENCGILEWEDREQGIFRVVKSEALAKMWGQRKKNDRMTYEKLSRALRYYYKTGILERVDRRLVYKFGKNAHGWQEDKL
Summary of the method: as §1

ETV3 = biological target: T12, ETV3 (Homo sapiens, UniProt P41162-2 1-143)
T12 sequence: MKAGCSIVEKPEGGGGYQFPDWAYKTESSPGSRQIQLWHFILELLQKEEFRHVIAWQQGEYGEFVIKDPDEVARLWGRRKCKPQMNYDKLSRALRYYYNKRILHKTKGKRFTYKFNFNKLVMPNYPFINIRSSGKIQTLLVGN
Summary of the method: as §1

ETV6 = ETV6 (Homo sapiens, UniProt P41212 1-452)
Summary of the method: as §1

Chain of ETV5 (P41161 whole entry): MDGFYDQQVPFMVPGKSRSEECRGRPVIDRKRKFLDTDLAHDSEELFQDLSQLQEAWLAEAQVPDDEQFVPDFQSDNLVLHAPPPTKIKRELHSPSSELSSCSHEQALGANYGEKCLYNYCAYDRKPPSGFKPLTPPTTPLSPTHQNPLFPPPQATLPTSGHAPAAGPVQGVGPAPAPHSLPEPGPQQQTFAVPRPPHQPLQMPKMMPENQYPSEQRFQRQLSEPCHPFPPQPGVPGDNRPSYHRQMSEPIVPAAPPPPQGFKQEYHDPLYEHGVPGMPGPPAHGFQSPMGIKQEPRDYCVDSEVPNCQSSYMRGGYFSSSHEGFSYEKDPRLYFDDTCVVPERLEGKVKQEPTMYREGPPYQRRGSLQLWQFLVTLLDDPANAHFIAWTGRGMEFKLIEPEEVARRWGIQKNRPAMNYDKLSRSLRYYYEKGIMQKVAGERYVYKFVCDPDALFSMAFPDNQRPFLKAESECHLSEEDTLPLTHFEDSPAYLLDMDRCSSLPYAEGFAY
Chain of ELF4 (Q99607 whole entry): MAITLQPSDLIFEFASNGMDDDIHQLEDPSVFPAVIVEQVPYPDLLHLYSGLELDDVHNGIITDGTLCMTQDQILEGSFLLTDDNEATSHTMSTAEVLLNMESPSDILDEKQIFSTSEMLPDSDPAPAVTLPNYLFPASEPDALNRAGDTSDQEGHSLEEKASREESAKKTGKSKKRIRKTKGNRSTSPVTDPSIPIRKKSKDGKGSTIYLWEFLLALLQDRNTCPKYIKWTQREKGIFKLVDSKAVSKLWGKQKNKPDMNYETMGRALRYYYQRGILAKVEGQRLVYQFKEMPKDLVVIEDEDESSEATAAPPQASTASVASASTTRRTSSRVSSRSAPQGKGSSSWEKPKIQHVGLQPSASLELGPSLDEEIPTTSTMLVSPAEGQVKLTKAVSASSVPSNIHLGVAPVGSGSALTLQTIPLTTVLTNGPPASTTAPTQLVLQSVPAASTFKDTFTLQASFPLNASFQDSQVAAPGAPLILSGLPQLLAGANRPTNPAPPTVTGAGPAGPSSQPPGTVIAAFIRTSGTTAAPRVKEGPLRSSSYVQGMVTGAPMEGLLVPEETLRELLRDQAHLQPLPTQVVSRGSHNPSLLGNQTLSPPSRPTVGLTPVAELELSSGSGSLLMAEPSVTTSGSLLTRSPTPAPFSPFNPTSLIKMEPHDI
Chain of ETV1 (P50549 whole entry): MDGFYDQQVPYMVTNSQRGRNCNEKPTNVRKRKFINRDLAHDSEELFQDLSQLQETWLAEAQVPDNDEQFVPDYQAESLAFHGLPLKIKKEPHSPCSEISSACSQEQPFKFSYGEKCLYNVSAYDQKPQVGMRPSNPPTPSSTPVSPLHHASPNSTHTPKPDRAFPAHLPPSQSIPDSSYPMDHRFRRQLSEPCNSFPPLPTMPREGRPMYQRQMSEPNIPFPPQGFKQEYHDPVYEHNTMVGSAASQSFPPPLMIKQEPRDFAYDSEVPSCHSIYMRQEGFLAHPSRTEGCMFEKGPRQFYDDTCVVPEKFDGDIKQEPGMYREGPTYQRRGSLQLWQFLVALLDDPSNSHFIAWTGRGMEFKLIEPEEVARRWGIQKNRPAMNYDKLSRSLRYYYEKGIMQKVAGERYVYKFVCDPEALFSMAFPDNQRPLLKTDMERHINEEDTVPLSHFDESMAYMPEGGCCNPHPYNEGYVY
Chain of ETV6 (P41212 whole entry): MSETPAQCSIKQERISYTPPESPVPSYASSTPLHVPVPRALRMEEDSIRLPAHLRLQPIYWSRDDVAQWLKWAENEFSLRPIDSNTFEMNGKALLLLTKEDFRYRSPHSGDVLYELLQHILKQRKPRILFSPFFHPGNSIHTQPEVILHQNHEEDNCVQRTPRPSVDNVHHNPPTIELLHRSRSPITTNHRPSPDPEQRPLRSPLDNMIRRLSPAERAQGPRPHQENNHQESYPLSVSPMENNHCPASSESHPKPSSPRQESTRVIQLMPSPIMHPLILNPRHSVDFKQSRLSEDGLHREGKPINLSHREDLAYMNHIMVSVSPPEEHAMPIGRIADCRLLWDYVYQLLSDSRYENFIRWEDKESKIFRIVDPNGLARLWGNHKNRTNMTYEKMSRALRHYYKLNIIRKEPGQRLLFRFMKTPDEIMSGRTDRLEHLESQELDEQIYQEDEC

Sequence	binding signal (FEV)	binding signal (ETV5)	binding signal (SPIC)	binding signal (ELF4)	binding signal (ELK4)	binding signal (ETV2)	binding signal (ELF3)	binding signal (ETV1)	binding signal (ERF)	binding signal (ETV3L)	binding signal (ETS2)	binding signal (SPDEF)	binding signal (ETV7)	binding signal (ELF5)	binding signal (ETV3)	binding signal (ETV6)
TGCACA	1.14 fold enrichment (6-mer frequency, TF over GST control)	1.13 fold enrichment (6-mer frequency, TF over GST control)	1.15 fold enrichment (6-mer frequency, TF over GST control)	1.12 fold enrichment (6-mer frequency, TF over GST control)	1.11 fold enrichment (6-mer frequency, TF over GST control)	1.15 fold enrichment (6-mer frequency, TF over GST control)	1.26 fold enrichment (6-mer frequency, TF over GST control)	1.09 fold enrichment (6-mer frequency, TF over GST control)	1.22 fold enrichment (6-mer frequency, TF over GST control)	1.13 fold enrichment (6-mer frequency, TF over GST control)	1.06 fold enrichment (6-mer frequency, TF over GST control)	1.21 fold enrichment (6-mer frequency, TF over GST control)	1.02 fold enrichment (6-mer frequency, TF over GST control)	1.07 fold enrichment (6-mer frequency, TF over GST control)	1.18 fold enrichment (6-mer frequency, TF over GST control)	1.06 fold enrichment (6-mer frequency, TF over GST control)
CCCGGC	1.16 fold enrichment (6-mer frequency, TF over GST control)	1.15 fold enrichment (6-mer frequency, TF over GST control)	1.11 fold enrichment (6-mer frequency, TF over GST control)	1.19 fold enrichment (6-mer frequency, TF over GST control)	1.27 fold enrichment (6-mer frequency, TF over GST control)	1.07 fold enrichment (6-mer frequency, TF over GST control)	1.01 fold enrichment (6-mer frequency, TF over GST control)	1.19 fold enrichment (6-mer frequency, TF over GST control)	1.06 fold enrichment (6-mer frequency, TF over GST control)	1.19 fold enrichment (6-mer frequency, TF over GST control)	1.16 fold enrichment (6-mer frequency, TF over GST control)	1.28 fold enrichment (6-mer frequency, TF over GST control)	1.13 fold enrichment (6-mer frequency, TF over GST control)	1.14 fold enrichment (6-mer frequency, TF over GST control)	1.27 fold enrichment (6-mer frequency, TF over GST control)	1.22 fold enrichment (6-mer frequency, TF over GST control)
GTTTCA	1.31 fold enrichment (6-mer frequency, TF over GST control)	1.26 fold enrichment (6-mer frequency, TF over GST control)	1.06 fold enrichment (6-mer frequency, TF over GST control)	1.33 fold enrichment (6-mer frequency, TF over GST control)	1.28 fold enrichment (6-mer frequency, TF over GST control)	1.15 fold enrichment (6-mer frequency, TF over GST control)	1.28 fold enrichment (6-mer frequency, TF over GST control)	1.43 fold enrichment (6-mer frequency, TF over GST control)	1.35 fold enrichment (6-mer frequency, TF over GST control)	1.35 fold enrichment (6-mer frequency, TF over GST control)	1.34 fold enrichment (6-mer frequency, TF over GST control)	1.22 fold enrichment (6-mer frequency, TF over GST control)	1.21 fold enrichment (6-mer frequency, TF over GST control)	1.35 fold enrichment (6-mer frequency, TF over GST control)	1.3 fold enrichment (6-mer frequency, TF over GST control)	1.21 fold enrichment (6-mer frequency, TF over GST control)
